Screening results deposited in PubChem BioAssay by several laboratories.
Only some compounds are listed: those with a hit (about 3.3% of all), similar ones and a draw of the others.
SUMO HTRF inh: SUMOylation inhibition. 290,000 compounds, 0.36% hits. HTRF SUMOylation assay, SAE1/SAE2 + UBC9, in vitro. inhibition, % at 35 µM; in the data active = inhibition above about 50%, passing the limit was not always enough; inconclusive = no clear call, values can overlap the other calls
Target sequence (P63279 whole entry, looked up): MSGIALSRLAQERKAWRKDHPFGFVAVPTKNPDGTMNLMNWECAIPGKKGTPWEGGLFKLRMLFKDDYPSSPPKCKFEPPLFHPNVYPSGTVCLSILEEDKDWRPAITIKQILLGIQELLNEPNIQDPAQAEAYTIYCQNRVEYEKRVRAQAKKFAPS
HGIII-sPLA2 inh: Blocks human group III sPLA2 activity; Q9NZ20; QFRET BODIPY PC-A2 liposome hydrolysis, fluorescence; inhibition, % at 12.2 µM; 370,000 compounds, 0.56% hits; AID 743126;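 active = inhibition above mean plus 3 SD of compounds lying within the high and low control bounds, cut at about 19% in these data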;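 note: 0% = median of test compound wells and 100% = no enzyme DMSO wells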
UBC13 polyUb: inhibitors of human UBC13 polyubiquitin chain formation; P61088; TR-FRET; inhibition, % at 20 µM; 330,000 compounds, 0.47% hits; AID 485273; in the data active = inhibition above about 45%, passing the limit was not always enough; inconclusive = no clear call, values can overlap the other calls
Target sequence (P61088 whole entry, looked up): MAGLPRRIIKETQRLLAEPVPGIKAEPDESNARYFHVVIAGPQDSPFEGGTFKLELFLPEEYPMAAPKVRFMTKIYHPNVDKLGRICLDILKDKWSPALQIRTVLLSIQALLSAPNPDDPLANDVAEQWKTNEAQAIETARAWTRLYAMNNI
GRIN3A LBD mod: modulators (binders) of human NR3A ligand-binding domain; 340,000 compounds, 2.5% hits; NR3A LBD differential scanning fluorimetry, Tm shift; 0% = protein alone, 100% = glycine-bound protein; Tm shift relative to glycine control, % at 25 µM; AID 1259313;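 active = melting temperature shift of at least 10% of the positive control shift, at one fixed dose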
Casp3 UBC13 ctr: inhibits human caspase-3 in UBC13 counter-screen | shares compounds with UBC13 polyUb | Recombinant caspase-3, Caspase-Glo 3/7 luminescence, 60 min | inhibition, % at 20 µM | 1,400 compounds, 4% hits;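 active = mean inhibition across replicates above about 26%, limit read from the data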;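 note: plate controls were DMSO with caspase-3 for no effect and DMSO wells lacking enzyme for full effect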
Target sequence (P42574 whole entry, looked up): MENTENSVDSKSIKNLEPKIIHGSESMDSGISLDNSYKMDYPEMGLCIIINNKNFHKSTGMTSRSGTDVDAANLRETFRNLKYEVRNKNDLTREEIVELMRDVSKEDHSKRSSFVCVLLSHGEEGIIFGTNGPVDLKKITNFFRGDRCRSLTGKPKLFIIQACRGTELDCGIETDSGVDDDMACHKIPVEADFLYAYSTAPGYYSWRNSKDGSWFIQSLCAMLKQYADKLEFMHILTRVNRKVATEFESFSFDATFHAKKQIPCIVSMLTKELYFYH
UBC13 conf: confirmation of human UBC13 polyubiquitin inhibitors; shares compounds with UBC13 polyUb; UBC13 polyubiquitination, TR-FRET, biochemical; inhibition, % at 10 µM; 1,400 compounds, 68% hits; AID 488859; in the data active = inhibition above about 45%; inconclusive = no clear call, values can overlap the other calls
The depositor's hits bear a star; ? = inconclusive; . = no result given.

SMILES	SUMO HTRF inh	HGIII-sPLA2 inh	UBC13 polyUb	GRIN3A LBD mod	Casp3 UBC13 ctr	UBC13 conf
C/C(=N\NC(=O)c1cccc(N/N=C(\C)c2ccco2)c1)c1ccco1	22.2	-0.3	.	-0.3	.	.
CCOC(=O)[C@]12CCCC3=C1N(CCC3)C(=O)[C@@H](CC(=O)N1CCN(C(=O)c3ccco3)CC1)C2	.	15.2	.	.	.	.
CCOC(=O)c1sc(NC(=O)c2ccc(OC)cc2)nc1C	3.7	2.2	4.8	-0.3	.	.
CC(=O)Nc1ccc(S(=O)(=O)Nc2nc3ccccc3s2)cc1	6.1	-21.2	-14.8	-7.5	.	.
C=CCn1c(NC(=O)c2ccc(C)cc2)nc2ccccc21	35.8	-1.8	46.5*	1.7	-7.9	?
CC1(C)CC(=O)C=C(NC2CCCCCCC2)C1	7.3	5.7	5.3	0.5	.	.
COc1ccccc1C(=O)N=c1sc2c(C)ccc(OC)c2n1C	14.0	-1.7	47.5*	0.6	72.8*	?
CN(CC#Cc1ccccc1)C(N)=NC(=O)/C=C/c1ccccc1	.	-2.3	.	.	.	.
CCOC(=O)N1CCN(C(=O)c2ccc3c(c2)N(Cc2ccc(F)cc2)CCS3)CC1	26.9	-3.1	47.7*	-17.0	0.0	32.7
Cc1ccsc1CNc1ncnc2ccc(-c3c(C)noc3C)cc12	.	-5.5	46.3*	-4.4	1.0	43.5
O=C(CSc1nnc(-c2ccccc2)n1-c1ccccc1)Nc1ccccc1-c1ccccc1	.	-16.2	.	.	.	.
O=C(CSc1c2c(nc3cc(Cl)ccc13)CCCC2)NCCN1CCOCC1	4.1	0.2	-5.3	-3.1	.	.
Cc1cccc(C(=O)Oc2ccc(/C=N/NC(=O)Cc3ccc([N+](=O)[O-])cc3)cc2)c1	-11.2	3.1	85.5*	7.4	-0.2	61.4*
Cc1ccc(NC(=O)CC2S/C(=N/N=C3/NC(=O)CS3)NC2=O)cc1 (stereo not given)	-25.2	-3.2	-27.3	0.7	.	.
O=C(CCCCn1c(=O)c2ccccc2n(Cc2ccccc2)c1=O)NC1CCN(Cc2ccccc2)CC1	-8.3	-21.3	94.2*	-2.0	1.2	108.3*
COc1cccc(-c2nc(-c3ccc(NC(=O)c4cccnc4)cc3)no2)c1	-15.1	2.7	7.0	-5.6	.	.
Cc1ccc(-n2c(SCC(=O)c3ccccc3Cl)nnc2-c2cnccn2)cc1	.	-21.2	.	.	.	.
O=C(NC1CCCC1)N1CCC(c2nc3ccc(Cl)cc3[nH]2)CC1	.	2.8	.	.	.	.
COC(=O)c1ccc(Cn2ccc3ccc(-c4ccc5ccn(C(=O)C6CCCCC6)c5c4)cc32)cc1	.	-1.2	.	.	.	.
C[C@]12CCC3C(CC[C@H]4CCCC[C@]34C)C1CC[C@@]2(O)CNCCO (stereo not given in full)	6.0	2.4	63.5*	1.4	-1.5	33.3
CCc1ccc(N(C(=O)c2snc(C(N)=O)c2N)C(C(=O)NCC2CCCO2)c2cccs2)cc1 (stereo not given)	5.0	-7.6	43.8	-14.4	.	.
COc1cc2c3c(c1)c(N=NC(N)=S)c(O)n3C(C)(C)C=C2C	17.9	4.5	80.3*	-7.2	2.8	84.1*
Cc1ccc(-n2c(SCC(=O)c3ccccc3Br)nnc2-c2ccncc2)cc1	.	-29.5	.	.	.	.
NC[C@@H]1O[C@H](C23CC4CC(CC(C4)C2)C3)Cc2c1ccc(O)c2O	-9.4	-24.0	55.3*	-0.9	-1.2	53.5*
CC(Oc1ccc(Cl)cc1Cl)C(=O)NNC(=O)c1ccncc1 (stereo not given)	.	0.6	1.5	6.5	.	.
SMILES	SUMO HTRF inh	HGIII-sPLA2 inh	UBC13 polyUb	GRIN3A LBD mod	Casp3 UBC13 ctr	UBC13 conf
Nc1nc(N)c2cc(Sc3ccc4ccccc4c3)ccc2n1	-0.4	4.0	49.8*	-10.4	3.2	37.3
COc1ccc(C)cc1NC(=S)NNC(=O)c1ccccc1Cl	-75.2	11.7	-1.9	-3.8	.	.
CCCc1c(C(=O)N/N=C/c2ccc3c(c2)OCO3)nnn1-c1nonc1N	.	0.4	.	.	.	.
CN1CCN(CC(=O)N2CCn3c4c(c5cc(C6CCCCC6)ccc53)CCCC42)CC1 (stereo not given)	21.5	.	89.5*	-3.9	0.9	103.0*
COc1ccccc1NC(=O)c1cc(S(=O)(=O)N2CCC3(CC2)OCCO3)ccc1F	16.8	.	55.5*	0.1	-3.8	40.2
CC(=O)CC[C@@H]1CC[C@]2(CCCN(C(=O)c3ccc4ccccc4n3)C2)O1	.	1.1	.	.	.	.
Clc1ccc(-n2c(SCc3cccc4ccccc34)nnc2-c2ccccn2)cc1	.	-6.5	.	.	.	.
COc1cccc(NC(=O)c2ccc(C(=O)c3ccccc3)o2)c1	7.9	-6.2	-9.1	-13.7	.	.
CC(C)[C@@H]1CN=C(N)N1C[C@@H]1CCCN1C[C@H](C)N1C[C@@H](Cc2ccccc2)N(CCc2ccc(Cl)c(Cl)c2)C1=N	.	.	69.5*	-3.1	-2.3	46.3*
CCCCCCCCN1C(=O)[C@@H](CC(=O)NCCCOCCCC)C[C@@]2(C(=O)OC)C1=C[C@H](COCc1ccccc1)O[C@@H]2C	.	-16.2	.	.	.	.
C(=Nc1ccc(Nc2ccccc2)cc1)c1ccc2ccccc2c1	-15.0	.	.	-12.7	.	.
O=C(CSCc1ccc([N+](=O)[O-])cc1)NN=C1CCCCCC1	-17.4	-3.0	90.9*	-20.4	-2.1	104.8*
Cc1ccc(CNC(=O)CCS(=O)(=O)c2cc3c(cc2Br)CCN3C(=O)C2CC2)o1	.	-0.5	.	.	.	.
O=C(NN1C(=O)c2ccc3c4c(ccc(c24)C1=O)CC3)c1ccc(Br)cc1	-6.3	2.8	57.3*	-3.7	-1.7	62.7*
CNc1cc(CSC)nc(SCc2ccc(Cl)cc2Cl)n1	-32.1	-4.6	8.6	-3.3	.	.
